Measurements taken from the supplement of paper PMC10849652.
Of roughly 7,900 targets only a part is listed; those with a hit were picked by preference. About 0.6% of all pairs of compound and target were hits.

compound: c1cn2cc(-c3ccc4cn[nH]c4c3)nc(Nc3ccc(N4CCOCC4)cc3)c2n1 [entospletinib]; test: log2 fold change, soluble protein after heating vs DMSO (PISA); higher = thermal stabilisation; K562 cells, 10 uM, 30 min; active = over 0.2 and 3.5 SD of the protein, either way, in both replicates (recomputed)
Procedure, shortened: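 Values are thermal stability changes relative to control samples and are taken from duplicates. They are stated as log2 fold changes. Before quantification by TMTpro 16plex LC-MS/MS with equalised channel sums, K562 cells at 2×10^6 cells/mL were treated with 10 μM compound for 30 min, heated in aliquots for 3 min across 48°C-58°C, pooled, extracted in PBS with 0.5% NP-40 at 4°C, and centrifuged at 21,000xg for 90 min to give the soluble supernatant.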

Sequence of UniProt Q15392 (Q15392 whole entry, looked up): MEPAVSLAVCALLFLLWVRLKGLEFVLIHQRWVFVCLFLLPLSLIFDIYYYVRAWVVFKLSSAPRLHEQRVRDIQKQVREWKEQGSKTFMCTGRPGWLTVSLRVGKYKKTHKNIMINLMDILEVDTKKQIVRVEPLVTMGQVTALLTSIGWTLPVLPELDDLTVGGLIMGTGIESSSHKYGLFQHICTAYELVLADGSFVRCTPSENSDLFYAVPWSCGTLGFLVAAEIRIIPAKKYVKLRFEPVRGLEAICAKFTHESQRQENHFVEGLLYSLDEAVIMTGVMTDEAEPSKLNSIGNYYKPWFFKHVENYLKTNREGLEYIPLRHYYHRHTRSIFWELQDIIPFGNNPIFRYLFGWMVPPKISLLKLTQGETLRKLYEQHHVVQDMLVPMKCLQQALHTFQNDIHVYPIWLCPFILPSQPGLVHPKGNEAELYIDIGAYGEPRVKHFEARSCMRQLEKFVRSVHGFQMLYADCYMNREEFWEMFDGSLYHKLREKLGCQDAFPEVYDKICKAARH
Sequence of UniProt Q96GE9 (Q96GE9 whole entry, looked up): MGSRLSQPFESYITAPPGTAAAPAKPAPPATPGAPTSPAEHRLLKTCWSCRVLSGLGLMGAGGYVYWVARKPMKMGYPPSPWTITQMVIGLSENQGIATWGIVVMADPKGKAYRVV
Sequence of UniProt Q2TBE0 (Q2TBE0 whole entry, looked up): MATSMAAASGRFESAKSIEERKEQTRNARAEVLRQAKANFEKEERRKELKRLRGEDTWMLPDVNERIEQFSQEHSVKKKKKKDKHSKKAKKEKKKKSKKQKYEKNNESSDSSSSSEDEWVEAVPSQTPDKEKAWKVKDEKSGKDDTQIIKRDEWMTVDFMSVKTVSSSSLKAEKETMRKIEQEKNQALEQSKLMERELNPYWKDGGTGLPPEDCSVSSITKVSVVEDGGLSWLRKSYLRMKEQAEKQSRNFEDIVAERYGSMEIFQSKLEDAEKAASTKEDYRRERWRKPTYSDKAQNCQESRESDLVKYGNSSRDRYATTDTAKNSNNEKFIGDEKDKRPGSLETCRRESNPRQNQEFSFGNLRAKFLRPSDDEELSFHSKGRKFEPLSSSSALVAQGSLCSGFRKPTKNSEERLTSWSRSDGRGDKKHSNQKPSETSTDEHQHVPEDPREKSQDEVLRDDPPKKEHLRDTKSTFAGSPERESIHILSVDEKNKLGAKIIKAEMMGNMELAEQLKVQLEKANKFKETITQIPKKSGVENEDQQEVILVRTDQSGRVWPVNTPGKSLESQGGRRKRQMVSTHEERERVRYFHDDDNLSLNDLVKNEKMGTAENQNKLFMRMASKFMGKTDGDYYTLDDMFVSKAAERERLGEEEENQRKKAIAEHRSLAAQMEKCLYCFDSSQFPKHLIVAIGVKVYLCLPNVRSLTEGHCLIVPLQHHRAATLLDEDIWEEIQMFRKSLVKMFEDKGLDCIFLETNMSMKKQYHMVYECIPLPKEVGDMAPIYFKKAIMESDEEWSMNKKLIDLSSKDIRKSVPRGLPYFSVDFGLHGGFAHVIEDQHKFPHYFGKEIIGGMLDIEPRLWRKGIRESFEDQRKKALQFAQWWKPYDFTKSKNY
Sequence of UniProt Q3B7T1 (Q3B7T1 whole entry, looked up): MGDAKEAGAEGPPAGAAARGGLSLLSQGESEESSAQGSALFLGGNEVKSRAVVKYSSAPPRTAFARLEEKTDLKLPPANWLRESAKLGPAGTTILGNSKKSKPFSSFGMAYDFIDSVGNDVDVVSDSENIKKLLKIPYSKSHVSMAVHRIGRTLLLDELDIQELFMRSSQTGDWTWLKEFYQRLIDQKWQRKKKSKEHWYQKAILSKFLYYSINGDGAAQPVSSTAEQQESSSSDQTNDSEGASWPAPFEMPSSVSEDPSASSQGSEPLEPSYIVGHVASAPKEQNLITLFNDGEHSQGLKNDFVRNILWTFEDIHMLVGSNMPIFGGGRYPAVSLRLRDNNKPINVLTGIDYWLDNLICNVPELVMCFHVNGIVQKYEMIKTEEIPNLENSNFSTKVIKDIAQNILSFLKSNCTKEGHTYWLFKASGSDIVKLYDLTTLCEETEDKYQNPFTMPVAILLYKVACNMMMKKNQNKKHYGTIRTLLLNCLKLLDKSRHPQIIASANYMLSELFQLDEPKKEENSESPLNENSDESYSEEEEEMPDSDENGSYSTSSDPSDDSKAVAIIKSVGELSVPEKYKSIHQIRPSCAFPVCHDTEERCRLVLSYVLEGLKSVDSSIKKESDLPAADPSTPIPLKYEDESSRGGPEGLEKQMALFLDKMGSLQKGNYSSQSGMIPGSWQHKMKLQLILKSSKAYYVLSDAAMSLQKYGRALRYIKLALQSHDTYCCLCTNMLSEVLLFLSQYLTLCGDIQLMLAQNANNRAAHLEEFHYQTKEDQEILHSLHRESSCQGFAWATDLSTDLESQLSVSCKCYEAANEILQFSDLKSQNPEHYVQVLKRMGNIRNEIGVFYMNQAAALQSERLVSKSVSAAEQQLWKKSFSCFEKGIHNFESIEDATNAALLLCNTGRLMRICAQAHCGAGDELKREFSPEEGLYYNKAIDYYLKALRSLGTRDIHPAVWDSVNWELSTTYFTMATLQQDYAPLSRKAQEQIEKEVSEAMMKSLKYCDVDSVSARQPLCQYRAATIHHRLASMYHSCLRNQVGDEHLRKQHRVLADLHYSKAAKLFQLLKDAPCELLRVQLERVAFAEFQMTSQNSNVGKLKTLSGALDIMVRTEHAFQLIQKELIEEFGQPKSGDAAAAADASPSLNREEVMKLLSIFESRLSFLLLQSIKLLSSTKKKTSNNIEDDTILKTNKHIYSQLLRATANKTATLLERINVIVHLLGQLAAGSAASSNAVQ
Sequence of UniProt P39880 (P39880 whole entry, looked up): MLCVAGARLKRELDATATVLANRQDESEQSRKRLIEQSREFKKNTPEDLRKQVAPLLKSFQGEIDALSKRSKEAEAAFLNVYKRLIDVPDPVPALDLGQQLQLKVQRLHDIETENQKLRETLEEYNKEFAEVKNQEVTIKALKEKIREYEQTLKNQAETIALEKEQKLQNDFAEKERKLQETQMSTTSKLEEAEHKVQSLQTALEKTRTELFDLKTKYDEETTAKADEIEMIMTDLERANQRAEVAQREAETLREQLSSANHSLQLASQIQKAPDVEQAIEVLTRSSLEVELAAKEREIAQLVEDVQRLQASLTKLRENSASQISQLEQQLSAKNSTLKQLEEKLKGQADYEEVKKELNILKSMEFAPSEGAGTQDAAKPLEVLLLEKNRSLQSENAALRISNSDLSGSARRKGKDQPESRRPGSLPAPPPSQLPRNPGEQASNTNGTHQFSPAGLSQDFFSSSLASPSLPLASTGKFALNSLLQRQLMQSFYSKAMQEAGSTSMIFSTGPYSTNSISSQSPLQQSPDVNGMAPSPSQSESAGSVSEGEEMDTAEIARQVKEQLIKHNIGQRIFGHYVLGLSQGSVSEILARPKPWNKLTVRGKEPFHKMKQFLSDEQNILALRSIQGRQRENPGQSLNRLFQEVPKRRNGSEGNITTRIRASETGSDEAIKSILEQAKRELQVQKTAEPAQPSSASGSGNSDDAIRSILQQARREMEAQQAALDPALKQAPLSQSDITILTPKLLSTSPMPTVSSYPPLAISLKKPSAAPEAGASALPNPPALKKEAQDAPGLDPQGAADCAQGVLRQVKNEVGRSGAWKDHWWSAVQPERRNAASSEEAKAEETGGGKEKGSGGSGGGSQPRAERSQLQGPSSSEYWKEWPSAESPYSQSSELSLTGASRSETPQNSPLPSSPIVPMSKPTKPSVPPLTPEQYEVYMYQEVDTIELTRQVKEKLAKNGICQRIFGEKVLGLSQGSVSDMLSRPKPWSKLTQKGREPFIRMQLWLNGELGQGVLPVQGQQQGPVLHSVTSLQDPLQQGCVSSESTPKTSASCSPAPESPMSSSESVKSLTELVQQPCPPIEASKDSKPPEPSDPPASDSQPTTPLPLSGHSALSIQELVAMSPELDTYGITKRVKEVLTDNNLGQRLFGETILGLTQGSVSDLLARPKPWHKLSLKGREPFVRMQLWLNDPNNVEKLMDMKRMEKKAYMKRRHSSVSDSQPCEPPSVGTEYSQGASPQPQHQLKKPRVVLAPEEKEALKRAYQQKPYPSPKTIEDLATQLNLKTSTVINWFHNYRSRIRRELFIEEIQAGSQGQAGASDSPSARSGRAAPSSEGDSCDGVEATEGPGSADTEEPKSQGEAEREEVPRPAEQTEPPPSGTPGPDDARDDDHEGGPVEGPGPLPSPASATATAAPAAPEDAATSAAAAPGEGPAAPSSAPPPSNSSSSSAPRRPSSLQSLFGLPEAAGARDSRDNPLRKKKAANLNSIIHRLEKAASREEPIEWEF
Sequence of UniProt Q99615 (Q99615 whole entry, looked up): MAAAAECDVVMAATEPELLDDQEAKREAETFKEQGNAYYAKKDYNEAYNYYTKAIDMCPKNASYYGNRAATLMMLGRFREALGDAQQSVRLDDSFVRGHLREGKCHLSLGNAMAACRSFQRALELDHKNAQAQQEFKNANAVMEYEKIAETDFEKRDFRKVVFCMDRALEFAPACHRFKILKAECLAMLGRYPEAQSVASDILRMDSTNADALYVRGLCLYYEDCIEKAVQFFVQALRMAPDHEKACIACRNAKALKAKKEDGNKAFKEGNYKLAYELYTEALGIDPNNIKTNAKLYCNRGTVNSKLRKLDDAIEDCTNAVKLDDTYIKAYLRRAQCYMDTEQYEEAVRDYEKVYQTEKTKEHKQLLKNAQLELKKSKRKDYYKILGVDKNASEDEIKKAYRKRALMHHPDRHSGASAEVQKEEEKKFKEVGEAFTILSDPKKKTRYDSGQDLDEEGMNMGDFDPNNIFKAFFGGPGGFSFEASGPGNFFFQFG
Sequence of UniProt P06730 (P06730 whole entry, looked up): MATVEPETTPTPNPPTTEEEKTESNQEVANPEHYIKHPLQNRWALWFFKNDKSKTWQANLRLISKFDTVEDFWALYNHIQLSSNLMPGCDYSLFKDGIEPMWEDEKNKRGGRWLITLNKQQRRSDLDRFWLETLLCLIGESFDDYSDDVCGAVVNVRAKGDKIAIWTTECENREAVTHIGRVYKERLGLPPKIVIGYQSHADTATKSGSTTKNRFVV

log2 fold change, inactive:
DHCR24 (UniProt Q15392) -0.016
CTSB (UniProt P07858) 0.008
DNAH10 (UniProt Q8IVF4) -0.132
EDRF1 (UniProt Q3B7T1) -0.036
EFL1 (UniProt Q7Z2Z2) -0.06
FAM207A (UniProt Q9NSI2) 0.013
DNAJC7 (UniProt Q99615) -0.034
EIF4E isoform 2 (UniProt P06730) 0.062
EXOSC10 (UniProt Q01780) 0.1
ERLIN2 (UniProt O94905) -0.062
DHX40 (UniProt Q8IX18) -0.055
DTWD1 (UniProt Q8N5C7) 0.039
DMXL1 (UniProt Q9Y485) 0.04
FAM3A (UniProt P98173) 0.023
EHD2 (UniProt Q9NZN4) -0.038
EEF1B2 (UniProt P24534) 0.038
DHCR7 (UniProt Q9UBM7) -0.045
DCAF4 (UniProt Q8WV16) -0.146
EVC2 (UniProt Q86UK5) -0.104
ELOVL5 isoform 2 (UniProt Q9NYP7) 0.063
DNAH11 (UniProt Q96DT5) 0.115
EPHX2 (UniProt P34913) 0.05
DLD (UniProt P09622) 0.051
ERCC6 (UniProt Q03468) 0.045
EEF1A1 (UniProt P68104) 0.046
DCTN1 isoform 4 (UniProt Q14203) 0.061
CYP24A1 (UniProt Q07973) 0.019
DCAF6 isoform 3 (UniProt Q58WW2) -0.008
CWF19L2 (UniProt Q2TBE0) -0.162
CUX1 isoform 3 (UniProt P39880) 0.016
DMAC1 (UniProt Q96GE9) 0.073
DCAF13 (UniProt Q9NV06) 0.061
EOGT (UniProt Q5NDL2) 0.005
CUX1 isoform 2 (UniProt Q13948) -0.019
